Screening data (PubChem BioAssay)
A selection: hits, their analogues and other compounds. The true share with any hit is near 2.1%.
Casp6 inh – inhibitors of human caspase-6. P55212. purified caspase-6, Z-VEID-R110 cleavage fluorescence. inhibition, % at 12.5 µM. 350,000 compounds, 0.53% hits;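 active = mean inhibition across replicates at least about 35%, with every replicate also reaching that limit, limit read from the data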
Target sequence (P55212 24-179 limits assumed): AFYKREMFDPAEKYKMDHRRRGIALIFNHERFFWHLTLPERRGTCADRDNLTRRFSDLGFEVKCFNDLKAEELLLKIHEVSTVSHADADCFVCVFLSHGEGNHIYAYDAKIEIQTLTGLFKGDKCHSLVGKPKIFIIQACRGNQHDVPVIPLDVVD
Target sequence (P55212 194-293 limits assumed): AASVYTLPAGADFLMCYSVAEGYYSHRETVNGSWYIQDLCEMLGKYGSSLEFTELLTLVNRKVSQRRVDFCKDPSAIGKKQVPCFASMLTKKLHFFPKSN
NSD2 inh – NSD2 (human) methyltransferase inhibition. NSD2 peptide methylation, AlphaScreen, 120 min. inhibition, % at 12.5 µM. 310,000 compounds, 0.54% hits; in the data active = inhibition above about 50%
ARNT-TACC3 inh – disrupts binding between human ARNT and TACC3 | 390,000 compounds, 0.66% hits | AlphaScreen His-ARNT PAS-B/GST-TACC3 binding, luminescence; TACC3 fragment carries E629A point mutation | Q9Y6A5 | AID 623870 | inhibition, % at 9.99 µM;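 active = mean inhibition of replicates at least 50% and at least half of replicates each reaching 50%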
SIRT5 inh – blocks human SIRT5 desuccinylation of peptide; Q9NXA8; Purified SirT5, succinyl-peptide AMC, trypsin-coupled fluorescence; inhibition, % at 15 µM; 330,000 compounds, 1.1% hits; in the data active = inhibition above about 15%
Target sequence (Q9NXA8 whole entry, looked up): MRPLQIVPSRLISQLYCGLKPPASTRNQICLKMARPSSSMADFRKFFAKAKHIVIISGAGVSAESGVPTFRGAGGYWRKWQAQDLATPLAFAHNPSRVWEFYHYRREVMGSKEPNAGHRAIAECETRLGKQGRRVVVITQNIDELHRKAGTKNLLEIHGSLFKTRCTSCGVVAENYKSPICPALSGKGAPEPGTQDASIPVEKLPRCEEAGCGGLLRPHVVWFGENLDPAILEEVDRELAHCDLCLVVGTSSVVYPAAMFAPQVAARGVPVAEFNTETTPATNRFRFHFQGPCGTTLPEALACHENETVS
PfHsp90 set2 – growth inhibition of yeast expressing Plasmodium Hsp90; S. cerevisiae expressing PfHsp90, BacTiter-Glo ATP, 48 h; yeast lacking PDR1 and PDR3 efflux regulators; inhibition, % at 9.4 µM; 310,000 compounds, 0.32% hits;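 active = every replicate shows inhibition above about 80%, whatever the replicate mean, limit read from the data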
AlphaScreen art – interferes with AlphaScreen signal, flagging NSD2 false positives; shares compounds with NSD2 inh; AlphaScreen artifact counterscreen, preloaded methylated H4 peptide; AC35, µM (doses to about 10 µM); 1,500 compounds, 9.4% hits; AID 1053174; call rule not given here
Hits are given with their value; i = inactive; nt = no result shown.

SMILES | Casp6 inh | NSD2 inh | ARNT-TACC3 inh | SIRT5 inh | PfHsp90 set2 | AlphaScreen art
C[C@H](O)C#Cc1cnc2c(c1)C(=O)N([C@@H](C)CO)C[C@@H](C)[C@@H](CN(C)C(=O)c1ccc(F)cc1)O2 | i | nt | i | i | nt | nt
O=C1C(=O)C(Cl)=C(Cl)C(Cl)=C1Cl | nt | 90.6 | nt | nt | nt | i
O=C(Cc1ccncc1)NCC[C@@H]1CC[C@@H](NC(=O)C2CCCC2)[C@H](CO)O1 | i | nt | i | i | nt | nt
COc1ccc(-c2c3c(nc4sc(C(=O)Nc5cc(C)on5)c(N)c24)CCC3)cc1 | nt | 51.6 | i | nt | i | i
Cc1noc(C)c1S(=O)(=O)Nc1ccc2c(c1)C(=O)N([C@H](C)CO)C[C@@H](C)[C@@H](CN(C)CC1CC1)O2 | i | nt | i | i | nt | nt
Cc1ccc(NC(=O)CN2C(=O)N/C(=C/c3cc(C)n(-c4cccc(C(=O)O)c4)c3C)C2=O)cc1 | 72 | 77 | i | 19 | i | i
COc1ccc(-c2cn(CC[C@H]3CC[C@@H](NS(=O)(=O)c4ccccc4C)[C@H](CO)O3)nn2)cc1 | i | nt | i | i | nt | nt
O=C(N[C@@H]1CC[C@H](CCn2cc(C3CCCCC3)nn2)O[C@@H]1CO)c1cccnc1 | i | nt | i | i | nt | nt
CNCc1ccccc1Sc1cccc(O)c1 | nt | 73.7 | i | nt | i | i
COc1ccccc1NC(=O)c1ccccc1NS(=O)(=O)N1CCCC1 | nt | 83.0 | i | nt | i | i
CCC1=NN2C(=N)/C(=C\c3cccn3-c3ccc(Cl)cc3)C(=O)N=C2S1 | i | i | i | i | i | nt
Fc1ccc(N2CCN(c3ccc4c(C(F)(F)F)cc(C(F)(F)F)nc4n3)CC2)cc1 | nt | 121 | i | nt | i | i
Cc1cc(C)n(-c2ncccc2[N+](=O)[O-])n1 | i | 51.6 | i | i | i | i
COc1ccc2c(c1)Cc1sc(NC(=O)c3ccco3)nc1-2 | nt | i | i | nt | i | nt
Cc1cc(=O)n(Cc2ccccc2)c(O)c1C#N | i | 52.9 | i | i | i | i
C[C@H](CO)N1C[C@H](C)[C@H](CN(C)C(=O)c2ccc3c(c2)OCO3)Oc2ncc(/C=C/c3ccccc3)cc2C1=O | i | nt | i | i | nt | nt
COc1ccc(OCCSc2nnc(CCNC(=O)c3ccc(Cl)c(Cl)c3)n2C)cc1 | i | 59.1 | nt | i | i | i
Cc1cc(C)cc(-n2c(C)nc3cc(C(=O)O)ccc32)c1 | i | 73.4 | i | i | i | i
CCOC(=O)C1=CN(c2cccc(F)c2)C=C(C(=O)OCC)C1c1cc(OC)c(O)c([N+](=O)[O-])c1 | nt | 57.1 | i | nt | i | i
Cc1cccnc1Nc1nc(-c2ccc(O)c(O)c2)cs1 | i | 51.3 | i | i | i | i
COc1ccc2c3c(n(C)c2c1)[C@@H](CO)N(Cc1ccncc1)CC31CCN(C(=O)C2CCCC2)CC1 | i | nt | nt | i | nt | nt
CC(=O)NCCN1C(=O)C2C3c4ccccc4C(c4ccccc43)C2C1=O (stereo unspecified) | i | 75.7 | i | i | i | i
CC1CN(Cc2cc(=O)n3ccsc3n2)CC(C)O1 (stereo unspecified) | nt | 62.3 | i | nt | i | i
Cc1cc(NCc2ccccc2)n2ncc(-c3ccccc3)c2n1 | i | i | i | i | i | nt
C/C(=C\C(=O)c1ccccc1)Nc1ccc(O)cc1 | nt | 78.1 | i | nt | i | i
SMILES | Casp6 inh | NSD2 inh | ARNT-TACC3 inh | SIRT5 inh | PfHsp90 set2 | AlphaScreen art
NC1=C(Cl)C(=O)c2ccc(S(N)(=O)=O)cc2C1=O | 100 | 114 | i | i | i | i
CCOc1cc(N2CCOCC2)c(OCC)cc1NC(C)C(=O)N1CCN(CC)CC1 (stereo unspecified) | 70 | 90 | i | 15 | i | i
O=C(O)c1cc(N/N=C/c2ccc3c(c2)OCO3)ccc1Cl | i | 75.2 | i | i | nt | i
Nc1ccc(N=Nc2ccccc2O)c(N)c1 | i | 54 | nt | i | nt | i
CC(C)CC#Cc1ccc2c(c1)O[C@@H](CN(C)C(=O)c1ccccc1F)[C@H](C)CN([C@@H](C)CO)S2(=O)=O | i | nt | i | i | nt | nt
O=C(O)CN1C(=O)/C(=C\c2cccc(OCc3ccc(F)cc3)c2)SC1=S | nt | 54.4 | i | i | i | i
O=C(NNC(=O)C12CC3CC(CC(C3)C1)C2)c1ccncc1 | i | i | i | i | i | nt
C[C@@H]1CN([C@H](C)CO)C(=O)c2cccc(N(C)C)c2O[C@@H]1CN(C)C | i | nt | i | i | nt | nt
O=C(Nc1nnc(-c2ccncc2)o1)c1ccccc1F | i | i | i | i | i | nt
O=C(C[C@@H]1C=C[C@@H](NC(=O)Nc2ccc(F)cc2)[C@H](CO)O1)NCc1cccc(F)c1 | i | nt | i | i | nt | nt
COc1cc(/C=N/N=C2/C(=O)Nc3ccccc32)cc(OC)c1O | nt | 66.7 | nt | nt | i | i
COc1ccc(-c2ccc(C(c3c(C)[nH][nH]c3=O)c3c(C)[nH][nH]c3=O)o2)c([N+](=O)[O-])c1 | i | 123.8 | i | i | i | i
CN(C1=C(N2CCOCC2)C(=O)c2ccccc2C1=O)c1ccccc1 | nt | 76 | 60 | nt | i | 2.9µM
C[C@@H]1CN([C@@H](C)CO)C(=O)c2cc(NS(=O)(=O)c3cn(C)cn3)ccc2O[C@H]1CN(C)S(=O)(=O)c1cccs1 | i | nt | i | i | nt | nt
CCCCN(C)C(=O)C1CCN(Cc2cccc(OCc3ccccc3)c2)CC1 | i | 73 | i | i | i | i
COc1ccc(CNC(=O)CN(c2ccc(C)cc2)S(=O)(=O)c2c(C)noc2C)cc1 | i | 63.3 | i | i | i | i
CC1CC(C)CN(c2ccc(-n3cnnn3)cc2[N+](=O)[O-])C1 (stereo unspecified) | nt | i | i | nt | i | nt
COCCNC(=O)C[C@@H]1C[C@@H]2c3cc(NC(=O)c4cccnc4)ccc3O[C@@H]2[C@H](CO)O1 | i | nt | i | i | nt | nt
Cc1ccc(Sc2ncccc2C(N)=O)cc1 | i | 106.2 | i | i | i | i
O=C(C[C@@H]1CC[C@@H](NC(=O)C2CC2)[C@H](CO)O1)Nc1nccs1 | i | nt | i | i | nt | nt
CCc1ccc(S(=O)(=O)Nc2cc(SCC(=O)O)c(O)c3ccccc23)cc1 | 67 | 113 | nt | i | i | i
CCN(C(=S)Nc1ccc(C(C)=O)cc1)C1CCCCC1 | i | 53.4 | i | 20.6 | i | i
CN(C)c1cc(N/N=C/c2ccc(Cl)cc2)nc(N(C)C)n1 | i | 99.6 | nt | i | i | i
Cc1ccccc1-c1nnc(SCC(=O)Nc2ccc3c(c2)OCCO3)n1N | i | i | i | i | i | nt
COCCCNC(=S)Nc1cccc2ncccc12 | i | 86.1 | i | nt | nt | i
SMILES | Casp6 inh | NSD2 inh | ARNT-TACC3 inh | SIRT5 inh | PfHsp90 set2 | AlphaScreen art
O=C(OCC(=O)N1CCOCC1)c1ccc(Br)cc1 | i | 63.9 | i | i | i | i
COc1ccc(NC(=O)c2[nH]c(C)c(C(C)=O)c2C)cc1Cl | nt | i | i | nt | i | nt
C[C@H](CO)N1C[C@H](C)[C@H](CN(C)S(=O)(=O)c2cccc(F)c2)Oc2ncc(-c3cccc(F)c3)cc2C1=O | i | nt | i | i | nt | nt
CCC(=O)N1CC2(C1)[C@H](c1ccccc1)[C@@H](CO)N2C(=O)c1ccncc1 | i | nt | nt | i | nt | nt
[O-][n+]1cccc2c(Br)cc(Br)c(O)c21 | i | 60.8 | nt | i | 106.5 | i
COc1ccccc1NC(=O)c1ccccc1C(=O)Nc1ccccc1OC | i | nt | i | i | i | nt
Nc1ccc2c(S(=O)(=O)O)cccc2c1S(=O)(=O)O | i | i | i | nt | i | nt
